Laboratory results taken from PubChem BioAssay (NCI).
The panel holds about 83,000 compounds, 20% with a hit somewhere; the sample as a whole holds those more often.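 Percent growth is the endpoint: 0 to 100 indicates growth inhibition (40 means 60% inhibition), 0 means no net growth, and negative values indicate cell death.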 The source made the active and inactive calls. How the source made its calls: active means growth percent below 10; inactive means the rest.

What was measured:
Experiment in all cases: NCI-60 one-dose screen, 48 h (100 = growth as untreated, 0 = no growth, -100 = all killed)
Conditions in all cases: 10 µM unless noted
[1] = system: DU-145 prostate
[2] = system: K-562 leukemia
[3] = system: MALME-3M melanoma
[4] = system: MDA-MB-231 breast
[5] = system: RXF 393 renal
[6] = system: SF-268 CNS
[7] = system: SF-295 CNS
[8] = system: SF-539 CNS
[9] = system: UACC-257 melanoma
[10] = system: M14 melanoma
[11] = system: HCT-15 colon
[12] = system: HT29 colon
[13] = system: SNB-75 CNS
[14] = system: SNB-19 CNS
[15] = system: U251 CNS
[16] = system: PC-3 prostate
[17] = system: SK-MEL-5 melanoma
[18] = system: UACC-62 melanoma
[19] = system: LOX IMVI melanoma
[20] = system: SK-MEL-28 melanoma

Measured: growth

COc1cccc(CCC2CCCN(c3cc(C)nc(N)n3)C2)c1 (stereo not given)
inactive: [1] 25.9% | [2] 10.9% | [3] 55.2% | [4] 22.7% | [5] 22.3% | [6] 42.6% | [7] 14.7% | [8] 10.1% | [9] 44.5% | [11] 21.9% | [13] 25.9% | [14] 23.8% | [15] 15% | [16] 20.2% | [17] 18.2% | [18] 29.3% | [19] 17% | [20] 50.2%
active: [10] 6.51% | [12] 4.64%

CCN(CC)CCNc1ccc(C)c2sc3cc(C)ccc3c(=O)c12
inactive: [1] 67% | [3] 72.5% | [4] 19.4% | [5] 59.1% | [6] 59.1% | [7] 72.9% | [8] 76.3% | [9] 65.5% | [11] 21.2% | [13] 67.2% | [14] 57.6% | [15] 45.5% | [16] 41% | [17] 21.9% | [19] 28.4% | [20] 74.5%
active: [2] -19.6% | [10] -46.2% | [12] 1.25% | [18] -15.2%

Cl.[Pt].[c-]1ccccc1-c1ccccn1.c1ccc(P(c2ccccc2)C([PH+](c2ccccc2)c2ccccc2)[PH+](c2ccccc2)c2ccccc2)cc1
active: [3] -9.83% | [4] -8.43% | [7] 7.09% | [8] 8.54% | [11] 7.95% | [13] 7.24% | [16] 9.46% | [17] -87.3%
inactive: [1] 24.1% | [2] 11% | [5] 11.3% | [6] 27.6% | [9] 15.5% | [10] 19.2% | [12] 10.4% | [14] 27.6% | [15] 10.7% | [18] 16.8% | [19] 12.1% | [20] 34%

CCCCCCCC/C=C/CCCCCCCC1=NCC[N+]1(CCO)CCO
inactive: [1] 78.9% | [2] 32.7% | [3] 96.2% | [4] 56.6% | [5] 50.1% | [6] 75.2% | [7] 79.6% | [8] 90.3% | [9] 104% | [10] 71.4% | [11] 80.6% | [12] 13% | [13] 63.2% | [14] 73.7% | [15] 36.1% | [16] 31.9% | [17] 77.9% | [18] 69.4% | [19] 52% | [20] 96.3%

CCO/C=N/C1=C(C#N)C(c2ccc(OC)cc2)c2c(c3ccccc3n(C)c2=O)O1 (stereo not given)
inactive: [1] 106% | [2] 102% | [3] 96.5% | [4] 101% | [5] 104% | [6] 99.2% | [7] 101% | [8] 98.6% | [9] 102% | [10] 103% | [11] 103% | [12] 104% | [13] 78.1% | [14] 101% | [15] 103% | [16] 98.4% | [17] 102% | [18] 98.7% | [19] 99.1% | [20] 110%

CCN(CC)CCOC(=O)N1c2ccccc2Sc2ccccc21
inactive: [1] 99.9% | [2] 90.7% | [3] 91.4% | [4] 81.9% | [5] 98.3% | [6] 102% | [7] 93.8% | [8] 100% | [9] 102% | [10] 93.4% | [11] 102% | [12] 75.9% | [13] 84.2% | [14] 97.8% | [15] 91.8% | [16] 68.8% | [17] 94.2% | [18] 91% | [19] 96.7% | [20] 101%

OC(c1cccc(OCc2ccccc2)c1)c1nnc(-c2ccccc2)o1 (stereo not given)
inactive: [1] 107% | [2] 91% | [3] 92.1% | [4] 89.9% | [5] 95.5% | [6] 95.3% | [7] 64% | [8] 93.1% | [9] 94.5% | [10] 105% | [11] 90% | [12] 116% | [13] 94.2% | [14] 99.4% | [15] 96.7% | [16] 81% | [17] 66.4% | [18] 61.7% | [19] 84.9% | [20] 108%

O=C(NC(=S)Nc1ccc(-c2nc3ccccc3[nH]2)cc1)c1ccc2ccccc2c1
inactive: [1] 18.8% | [2] 59.9% | [6] 51% | [7] 19.7% | [9] 49.2% | [10] 38% | [11] 29.2% | [12] 21.8% | [14] 66.2% | [15] 13.9% | [16] 22.8% | [17] 14.7% | [18] 34.1% | [20] 40.5%
active: [3] -12% | [4] -18.6% | [5] -66.3% | [8] -30.8% | [13] -62.4% | [19] -45.8%
